# Reference: PubChem BioAssay (NCATS)
# Records with an inconclusive call do not appear. Where a call stands in place of a potency, no number is given. Values without a mark were called inactive. Activity calls are given as the source filed them. Unless noted, the call rests on the fitted dose curve; in most records, active means well fitted curve in the direction sought with a large enough effect; inconclusive means small, poorly fitted or top-dose-only effect, or another doubt; inactive means no such curve, though single readings can be large; an effect the other way counts as inactive or inconclusive.
# What was measured:
# [1] = biological target: Calcium and integrin-binding protein 1 (Homo sapiens) (UniProt Q99828); assay: Primary qHTS for Identification of Calcium Integrin Binding Protein 1 (CIB1) Competitor (AID 1508620);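 further: GST tagged CIB1 binding a fluorescein labelled alphaIIb integrin peptide tracer; top concentration of the series differs between compounds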
# Method in brief: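 Fluorescence polarization competition: GST-tagged CIB1 (1 uM final) preincubated with compound 15 min at room temperature, then FITC-labelled alphaIIb peptide (100 nM final) added. After 15 min at room temperature, polarization read at Ex 480/Em 540.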
# [2] = Primary qHTS for small molecule stabilizers of the endoplasmic reticulum resident proteome: Secreted ER Calcium Modulated Protein (SERCaMP) assay (AID 1508630); further: potency means the concentration at half of the fitted maximal effect
# Method in brief: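 The SH-SY5Y reporter protocol was run at 3 concentrations up to 38.3 uM (primary) or 11 concentrations (follow-up): 16 h compound, 100 nM thapsigargin for 4 h, then extracellular luciferase luminescence.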
# [3] = Cell Viability qHTS for small molecule stabilizers of the endoplasmic reticulum resident proteome (AID 1508629); settings: cell viability counter-screen, 100 nM thapsigargin for final 4 h;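 further: compound exposure about 46 h in total before the viability read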; further: potency means the concentration at half of the fitted maximal effect;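 on max response: human SH-SY5Y neuroblastoma cells carrying the GLuc-SERCaMP reporter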
# [4] = Counterscreen qHTS for small molecule stabilizers of the endoplasmic reticulum resident proteome: GLuc-NoTag assay (AID 1508627); further: potency means the concentration at half of the fitted maximal effect
# Method in brief: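 Counterscreen line: SH-SY5Y-GLuc-NoTag. Seed, 5 h; compound, 19 h; thapsigargin 100 nM, 4 h; 37C/5% CO2. Readout: secreted GLuc luminescence, coelenterazine 0.07x final, no lysis.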
# [5] = Confirmatory qHTS for small molecule stabilizers of the endoplasmic reticulum resident proteome: Secreted ER Calcium Modulated Protein (SERCaMP) assay (AID 1508628); further: nearly all actives have a fitted effect of over 40% in size; further: potency means the concentration at half of the fitted maximal effect
# Method in brief: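 GLuc-SERCaMP-expressing SH-SY5Y cells, pretreated 16 h with compound, are challenged with thapsigargin to empty ER calcium stores; after 4 h, coelenterazine is added directly to the medium and luminescence is imaged.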
# [6] = Primary qHTS for inhibitors of nuclear receptor binding SET domain protein 2 (NSD2) in an isogenic RCH-ACV NSD2 p.E1099K mutant (9B) (AID 1645876); further: potency means the concentration at half of the fitted maximal effect; nearly all actives have a fitted effect of over 70% in size
# [7] = A High-Content qHTS Against Drug Library for the Identification of Small Molecules that Inhibit DYT1 Early Onset Primary Dystonia-Associated Cell Pathology (AID 1645839; calls by dose curve; further: potency means the concentration at half of the fitted maximal effect)
# Method in brief: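 Cells were seeded and left for 24 h, then dosed with compound alongside tetracycline induction of mutant EGFP-TorsinA. They were incubated for 48 h, fixed in 4% paraformaldehyde, permeabilized and imaged for mislocalization (%pathology) and cell count.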
# [8] = biological target: Cytochrome P450 3A4 (Homo sapiens) (UniProt P08684); assay: Cytochrome P450 family 3 subfamily A member 4 (CYP3A4) small molecule antagonists: luciferase qHTS assay (AID 1645841; active means well fitted curve in the direction sought with a large enough effect in the repeat runs; an effect the other way counts as inactive or inconclusive; further: nearly all actives have a fitted effect of over 45% in size)
# Method in brief: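 P450-Glo CYP3A4 enzyme with proluciferin substrate preincubated 10 min with compound at room temperature, then NADPH regeneration 1 h. Luciferin detection reagent added for 20 min; luminescence recorded. Ketoconazole positive control.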
# [9] = biological target: N-terminal Xaa-Pro-Lys N-methyltransferase 1 (Homo sapiens) (UniProt Q9BV86); assay: Confirmatory qHTS for Inhibitors of N-terminal methyltransferase 1 (NTMT1): MTaseGlo Assay (AID 1645874); further: nearly all actives have a fitted effect of over 65% in size; further: potency means the concentration at half of the fitted maximal effect
# Method in brief: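 Inhibition was derived from luminescence after SAH-to-ATP conversion, scaled between no-enzyme and DMSO wells, then fitted by 4-parameter Hill. Conditions: 125 nM NTMT1, 100 uM SAM, 1 uM SPKRIA, 30 min RT.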
# [10] = biological target: Cytochrome P450 2C9 (Homo sapiens) (UniProt P11712); assay: Cytochrome P450 family 2 subfamily C member 9 (CYP2C9) small molecule antagonists: luciferase biochemical (cell-free) qHTS assay (AID 1645842; active means well fitted curve in the direction sought with a large enough effect in the repeat runs; an effect the other way counts as inactive or inconclusive; further: nearly all actives have a fitted effect of over 55% in size; further: potency means the concentration at half of the fitted maximal effect)
# Method in brief: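 P450-Glo CYP2C9 system: proluciferin substrate with enzyme in mix containing 0.4% BSA, 10 min at room temperature, then NADPH regeneration solution added and incubated 1 h at 37C. Detection reagent stopped reaction; luminescence read after 20 min as RLU.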
# [11] = Primary qHTS for inhibitors of nuclear receptor binding SET domain protein 2 (NSD2) in an RCH-ACV wild type WT cells (2C) (AID 1645877); further: potency means the concentration at half of the fitted maximal effect; nearly all actives have a fitted effect of over 70% in size
# Calcium and integrin-binding protein 1 (Homo sapiens), sequence (Q99828 whole entry, looked up): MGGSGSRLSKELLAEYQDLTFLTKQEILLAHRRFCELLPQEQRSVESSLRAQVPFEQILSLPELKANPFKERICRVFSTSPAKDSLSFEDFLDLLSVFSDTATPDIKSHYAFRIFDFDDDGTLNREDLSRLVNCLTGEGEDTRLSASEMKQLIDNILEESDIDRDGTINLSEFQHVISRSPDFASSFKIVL
# N-terminal Xaa-Pro-Lys N-methyltransferase 1 (Homo sapiens), sequence (Q9BV86 whole entry, looked up): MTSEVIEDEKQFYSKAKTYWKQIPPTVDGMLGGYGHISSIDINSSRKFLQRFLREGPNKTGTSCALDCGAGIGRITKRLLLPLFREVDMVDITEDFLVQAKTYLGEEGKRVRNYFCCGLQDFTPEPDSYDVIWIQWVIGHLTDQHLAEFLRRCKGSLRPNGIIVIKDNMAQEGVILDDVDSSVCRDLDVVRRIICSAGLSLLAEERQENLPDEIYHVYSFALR
# Cytochrome P450 2C9 (Homo sapiens), sequence (P11712 whole entry, looked up): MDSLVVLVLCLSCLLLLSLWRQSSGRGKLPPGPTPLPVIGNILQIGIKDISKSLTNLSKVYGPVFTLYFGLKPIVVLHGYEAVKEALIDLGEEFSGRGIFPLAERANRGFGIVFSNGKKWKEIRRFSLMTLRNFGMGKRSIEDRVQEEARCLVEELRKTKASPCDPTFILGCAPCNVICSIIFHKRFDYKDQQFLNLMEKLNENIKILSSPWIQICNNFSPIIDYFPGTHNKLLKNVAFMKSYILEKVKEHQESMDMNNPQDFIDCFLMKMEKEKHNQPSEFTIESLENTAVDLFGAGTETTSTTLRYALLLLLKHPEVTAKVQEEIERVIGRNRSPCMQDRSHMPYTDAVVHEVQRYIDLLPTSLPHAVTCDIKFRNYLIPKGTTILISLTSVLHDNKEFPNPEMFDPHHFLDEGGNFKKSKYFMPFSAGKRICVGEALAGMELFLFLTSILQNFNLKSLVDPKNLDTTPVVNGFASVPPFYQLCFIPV
# Cytochrome P450 3A4 (Homo sapiens), sequence (P08684 whole entry, looked up): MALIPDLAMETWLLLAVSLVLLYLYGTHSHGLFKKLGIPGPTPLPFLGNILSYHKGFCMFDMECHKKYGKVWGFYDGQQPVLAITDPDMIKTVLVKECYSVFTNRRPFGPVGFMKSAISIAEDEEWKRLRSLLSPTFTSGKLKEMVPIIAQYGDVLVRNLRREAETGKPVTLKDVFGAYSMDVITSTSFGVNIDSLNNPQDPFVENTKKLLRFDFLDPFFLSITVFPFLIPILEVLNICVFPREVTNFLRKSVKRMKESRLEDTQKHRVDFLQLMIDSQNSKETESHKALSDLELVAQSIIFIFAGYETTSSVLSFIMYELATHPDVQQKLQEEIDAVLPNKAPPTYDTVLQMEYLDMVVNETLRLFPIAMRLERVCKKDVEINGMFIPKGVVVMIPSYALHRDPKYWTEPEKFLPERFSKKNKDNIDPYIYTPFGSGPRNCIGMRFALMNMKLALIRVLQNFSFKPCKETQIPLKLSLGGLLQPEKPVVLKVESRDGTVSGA
smiles,measurement,setting,value
CC=CC[C@@H](C)C(=O)[C@H]1C(=O)N[C@@H](C(C)C)C(=O)N(C)CC(=O)N(C)[C@@H](CC(C)C)C(=O)N[C@@H](C(C)C)C(=O)N(C)[C@@H](CC(C)C)C(=O)N[C@@H](C)C(=O)N[C@H](C)C(=O)N(C)[C@@H](CC(C)C)C(=O)N(C)[C@@H](CC(C)C)C(=O)N(C)[C@@H](C(C)C)C(=O)N1C,Potency,[1],inactive
same,Potency,[2],inactive
CC(=Cc1ccccc1)C=C1SC(=S)N(CC(=O)O)C1=O,Potency,[1],inactive
same,Potency,[2],inactive
OC[C@H]1O[C@@H](n2cnc3c2NC=NC[C@@H]3O)C[C@H]1O,Potency,[1],inactive
same,Potency,[2],inactive
CC(=NNC(=S)N1CCC1)c1ccccn1,Potency,[1],inactive
same,Potency,[2],inactive
Cn1cc(C=C2C(=O)Nc3cccnc32)c2ccccc21,Potency,[1],inactive
same,max response,[3],16.6%
C=C1C(=O)OC2C=C(C)CCC=C(C)CCC12 (stereo not given),Potency,[1],inactive
same,Potency,[4],inactive
CCN(CC)CCOc1ccc(C(=C(Cl)c2ccccc2)c2ccccc2)cc1,Potency,[1],inactive
COCCCCC(=NOCCN)c1ccc(C(F)(F)F)cc1,Potency,[1],inactive
same,Potency,[2],inactive
COc1ccc2c3c1OC1C[C@@H](O)C=C[C@@]31CCN(C)C2 (stereo not given in full),Potency,[1],inactive
same,Potency,[2],inactive
C[C@]12CCC3c4ccc(O)cc4CCC3C1CCC2=O (stereo not given in full),Potency,[1],inactive
same,Potency,[2],inactive
CC=CCC=CCCC(=O)[C@H]1O[C@@H]1C(N)=O,Potency,[1],inactive
same,Potency,[2],inactive
CC(=O)OC1C(C)OC(Oc2c(-c3ccc(O)cc3)oc3cc(O)cc(O)c3c2=O)C(O)C1OC(C)=O (stereo not given),Potency,[1],inactive
O=c1ccn([C@@H]2O[C@H](CO)[C@H](O)[C@H]2O)c(=O)[nH]1,Potency,[1],inactive
same,Potency,[4],inactive
same,Potency,[5],inactive
same,Potency,[2],1.68 µM (active)
O=C(CCc1ccc(O)cc1)c1c(O)cc(O)cc1O[C@@H]1O[C@H](CO)[C@H](O)[C@H](O)[C@H]1O,Potency,[1],inactive
same,Potency,[2],inactive
O=C(O)C=Cc1ccc(O)c(O)c1,Potency,[1],inactive
CC1(C)S[C@H]2[C@H](NC(=O)[C@@H](N)c3ccc(O)cc3)C(=O)N2[C@@H]1C(=O)O,Potency,[1],inactive
same,Potency,[2],inactive
CC(C)(C)OC(=O)N[C@H]1CCCCCC=C[C@@H]2C[C@@]2(C(=O)NS(=O)(=O)C2CC2)NC(=O)[C@@H]2C[C@@H](OC(=O)N3Cc4cccc(F)c4C3)CN2C1=O,Potency,[1],inactive
same,Potency,[2],inactive
C[C@]12CC[C@@H]3c4ccc(O)cc4CC[C@H]3[C@H]1C[C@@H](O)[C@H]2O,Potency,[1],inactive
same,Potency,[2],inactive
NC[C@@H]1O[C@@H](O[C@H]2[C@@H](O)[C@H](O[C@@H]3[C@@H](O)[C@@H](N)C[C@H](N)[C@H]3O[C@H]3O[C@H](CN)[C@@H](O)[C@@H](O)[C@H]3N)O[C@H]2CO)[C@H](N)[C@@H](O)[C@@H]1O,Potency,[1],inactive
same,Potency,[2],inactive
C=CCc1ccc(O)c(-c2ccc(O)c(CC=C)c2)c1,Potency,[1],inactive
Cc1nnc(C(C)C)n1C1C[C@H]2CC[C@@H](C1)N2CC[C@H](NC(=O)C1CCC(F)(F)CC1)c1ccccc1 (stereo not given in full),Potency,[1],inactive
same,Potency,[2],inactive
O=C1c2ccccc2-[n+]2ccc3c([nH]c4ccccc43)c21,Potency,[1],inactive
same,Potency,[4],2 µM (active)
same,Potency,[5],20 µM (active)
same,Potency,[3],1 µM (active)
same,Potency,[2],10.6 µM (active)
same,Potency,[6],1.32 µM (active)
CS(=O)(=O)N(Cc1ccco1)CC(O)Cn1c2ccccc2c2ccccc21 (stereo not given),Potency,[1],inactive
NC(=O)NN=Cc1ccc([N+](=O)[O-])o1,Potency,[1],inactive
same,Potency,[2],inactive
O=C1c2c(O)cc(O)cc2O[C@H](c2cc(O)c(O)c(O)c2)[C@H]1O,Potency,[1],inactive
same,Potency,[2],inactive
CO[C@H]1C[C@@H]2CC[C@@H](C)[C@@](O)(O2)C(=O)C(=O)N2CCCC[C@@H]2C(=O)O[C@H]([C@@H](C)C[C@@H]2CC[C@H](O)[C@H](OC)C2)CC(=O)[C@H](C)C=C(C)[C@@H](O)[C@@H](OC)C(=O)[C@H](C)C[C@H](C)C=CC=CC=C1C,Potency,[1],inactive
same,Potency,[2],inactive
Cc1c[nH]c(C=C2C(=O)Nc3ccccc32)c1CCC(=O)O,Potency,[1],inactive
N#CC(=C(N)Sc1ccccc1N)C(C#N)=C(N)Sc1ccccc1N,Potency,[1],inactive
same,Potency,[2],inactive
O=C1NC(=O)C(=Cc2cccc(C(F)(F)F)c2)S1,Potency,[1],inactive
same,Potency,[2],inactive
CCC(=O)O[C@]1(C(=O)CO)CC[C@H]2[C@@H]3CCC4=CC(=O)CC[C@]4(C)[C@@H]3CC[C@@]21C,Potency,[1],inactive
CCC(CC)[C@H](NC(C)=O)[C@@H]1[C@H](O)[C@@H](C(=O)O)C[C@@H]1N=C(N)N,Potency,[1],inactive
same,Potency,[2],inactive
O=C(O)CCC1CCC(c2cc(F)ccc2F)(S(=O)(=O)c2ccc(Cl)cc2)CC1 (stereo not given),Potency,[1],inactive
same,Potency,[2],inactive
COC(=O)N[C@H](C(=O)N1CCC[C@@H]1c1ncc(-c2ccc(-c3ccc(-c4cnc([C@@H]5CCCN5C(=O)[C@@H](NC(=O)OC)C(C)C)[nH]4)cc3)cc2)[nH]1)C(C)C,Potency,[1],inactive
same,Potency,[2],inactive
Nc1nc(F)nc2c1ncn2[C@@H]1O[C@H](COP(=O)(O)O)[C@@H](O)[C@H]1O,Potency,[1],inactive
CN1C[C@H]2c3ccccc3Oc3ccc(Cl)cc3[C@@H]2C1,Potency,[7],11.2 µM (active)
COc1cccc2c1CCCC2CCCN1CCN(C2CCCCC2)CC1 (stereo not given),outcome,[8],inactive
CCCCCCCCCCCC1=C(O)C(=O)C=C(O)C1=O,outcome,[8],inactive
CCOc1ccc(Nc2nc(-c3c(C)nc4ccccn34)cs2)cc1,Potency,[9],inactive
CC(C)(C)Cn1c(N)nc2ccc(-c3[nH]c(C(C)(C)C)nc3-c3ccc(F)cc3)nc21,Potency,[9],17.8 µM (active)
Cn1c(N2CCCCS2(=O)=O)nc(C(=O)NCc2ccc(F)cc2)c(O)c1=O,Potency,[10],inactive
CC1CCC(C(=O)N(c2cc(C#CC(C)(C)C)sc2C(=O)O)C2CCC(O)CC2)CC1 (stereo not given),Potency,[10],inactive
COc1cc(Nc2ncc(F)c(Nc3ccc4c(n3)NC(=O)C(C)(C)O4)n2)cc(OC)c1OC,Potency,[9],inactive
NC(=O)c1cccc2[nH]c(-c3ccc([C@H]4CCCN4)cc3F)nc12,Potency,[1],inactive
same,Potency,[6],14.8 µM (active)
same,Potency,[11],10.5 µM (active)
COc1ccc2c(Oc3ccc(NC(=O)c4c(C)n(CC(C)(C)O)n(-c5ccccc5)c4=O)cc3F)ccnc2c1,Potency,[1],inactive
same,Potency,[10],23.9 µM (active)
same,Potency,[6],11.5 µM (active)
